# Rows were chosen to be rich in hits. Some 19% of all compounds tested hit in one or more screens of this group.
# ELG1 repair inh: ELG1-dependent DNA repair inhibition; HEK293T ELG1-luciferase reporter, luminescence, 16 h; DNA damage induced by 5-fluorouridine; Potency, µM (top dose mostly 46.1 µM), without a hit: at the top dose activity change, negative = inhibition, most hits filed as inhibitors; hit rate 2.3% among 330,000; further: potency means the concentration at half of the fitted maximal effect; nearly all actives have a fitted effect of over 55% in size
#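 Cells (2,000 per well) received 5-fluorouridine plus test compound or DMSO and were incubated 16 hr at 37 °C, 5% CO2. Luciferase activity was read by luminescence 30 min after ONE-Glo addition; signal suppression marked inhibition of damage-induced ELG1 function.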
# IL-1B inflam inh: inflammasome signaling inhibition, IL-1 beta readout. THP-1 LPS/ATP IL-1B secretion, AlphaLISA, 16 h; hits give low values. activity change, % at 57.5 µM. hit rate 4.7% among 360,000; in the data active means activity change below about -50%; inconclusive means mostly about -30% to -49%
#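 THP-1 cells pretreated 1 hr with compounds (up to 57.5 uM final), then stimulated with LPS (250 ng/mL final) plus ATP (1.25 mM final); secreted IL-1B measured by AlphaLISA after 16 hr, decreased signal indicating inhibition.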
# TDP1 cell noCPT: qHTS for Inhibitors of human tyrosyl-DNA phosphodiesterase 1 (TDP1): qHTS in cells in absence of CPT | DT40 Tdp1-/- hTDP1 cells, no CPT, ATP luminescence, 48 h | Potency, µM (top dose mostly 46.2 µM), for inactives: top-dose activity change, negative = growth inhibition, usual class: inhibitors | hit rate 15% among 420,000 | AID 686978, 2013; further: potency means the concentration at half of the fitted maximal effect; nearly all actives have a fitted effect of over 55% in size
#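 Growth of hTDP1-complemented DT40 Tdp1-knockout cells is measured by ATP luminescence after at least 48 hr compound exposure at 37 °C, with DMSO substituting for the 20 nM CPT used in the parallel screen.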
# Giardia killer: Giardia lamblia killing; Giardia lamblia trophozoite viability; activity change, % at 7.66 µM, hits read low; hit rate 0.15% among 340,000; AID 540267; in the data active means activity change below about -80%; inconclusive means between about -30% and that limit;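 further: parasites exposed to compound for two days anaerobically before the ATP read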
#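 Luminescence from cellular ATP indicates surviving trophozoites (100 cells/well) following 48 hrs anaerobic compound treatment at 37 deg C; signal develops 15-30 min at room temperature.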
# DT40 TDP1 CPT: DT40-hTDP1 cell growth loss with CPT; chicken DT40 Tdp1-/-;hTDP1 cells + 20 nM CPT, ATP luminescence, 48 h; Potency, µM (titrated, usually from 46.2 µM), inactives show at the highest dose activity change, negative = growth inhibition, hits mostly inhibitors; hit rate 12% among 420,000; AID 686979; further: potency means the concentration at half of the fitted maximal effect; nearly all actives have a fitted effect of over 55% in size
#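 Chicken DT40 Tdp1-/- cells complemented with human TDP1, 400 cells/well, exposed to compounds plus 20 nM camptothecin for at least 48 h at 37 C; viability read as ATP content by CellTiter-Glo luminescence.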
# TDP1 block: blocks human tyrosyl-DNA phosphodiesterase 1; recombinant TDP1, AlphaScreen DNA substrate cleavage; Potency, µM (titrated, usually from 130 µM), inactives show at the highest dose activity change, negative = inhibition, hits mostly inhibitors; hit rate 0.28% among 350,000; AID 485290; further: potency means the concentration at half of the fitted maximal effect; nearly all actives have a fitted effect of over 40% in size
# Target sequence (Q9NUW8 whole entry, looked up): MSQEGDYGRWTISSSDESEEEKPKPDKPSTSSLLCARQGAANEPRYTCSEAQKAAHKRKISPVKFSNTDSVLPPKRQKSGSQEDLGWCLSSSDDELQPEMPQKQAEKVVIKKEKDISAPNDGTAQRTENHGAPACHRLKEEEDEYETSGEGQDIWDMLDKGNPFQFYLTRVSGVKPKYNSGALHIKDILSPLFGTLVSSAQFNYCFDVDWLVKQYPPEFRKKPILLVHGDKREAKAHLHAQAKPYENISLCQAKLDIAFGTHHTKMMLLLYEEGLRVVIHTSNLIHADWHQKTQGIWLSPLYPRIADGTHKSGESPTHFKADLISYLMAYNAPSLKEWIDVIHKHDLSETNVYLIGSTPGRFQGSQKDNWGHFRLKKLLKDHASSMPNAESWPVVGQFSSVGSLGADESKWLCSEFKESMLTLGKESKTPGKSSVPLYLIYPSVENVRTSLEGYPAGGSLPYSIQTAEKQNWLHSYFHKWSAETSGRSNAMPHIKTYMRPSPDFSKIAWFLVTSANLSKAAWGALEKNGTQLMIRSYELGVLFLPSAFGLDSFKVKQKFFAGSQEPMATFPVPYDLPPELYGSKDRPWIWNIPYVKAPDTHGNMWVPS
#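 Signal: AlphaScreen proximity between streptavidin donor and anti-FITC acceptor beads on intact substrate. Reaction: Tdp1 1 nM, substrate 15 nM final, 5 min RT after 15 min compound preincubation.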
# Starred values were filed as active, the others as inactive; ? = inconclusive; / = no result shown; [ ] = another dose, or the depositor's remark. Unless noted, the call rests on the fitted dose curve; in most records, active means well fitted curve in the direction sought with a large enough effect; inconclusive means small, poorly fitted or top-dose-only effect, or another doubt; inactive means no such curve, though single readings can be large; an effect the other way counts as inactive or inconclusive. On the % scale 0 is the no-effect control and ±100 the full control effect.
SMILES,ELG1 repair inh,IL-1B inflam inh,TDP1 cell noCPT,Giardia killer,DT40 TDP1 CPT,TDP1 block
CCCNC(=O)C1(CC2CC(c3ccccc3)=NO2)CCN(C(=O)C2CCCC2)CC1 (stereo not given),-3%,-25,-7%,-6,-2%,-3%
NC(=O)c1sc2nccc(Nc3ccccc3)c2c1N,?,-12,21µM*,-10,10µM*,2%
C#CCN(C[C@H]1[C@H](OC(=O)NCC2CCCCC2)[C@H](OC(=O)NCC2CCCCC2)C[C@@H](C(=O)OC)[C@H]1C(=O)OC)S(=O)(=O)c1ccc(C)cc1,/,-9,2.9µM*,/,2.9µM*,/
COCCNC(=O)C1(C)CCCN(Cc2cc(-c3ccccc3)n(C)n2)C1 (stereo not given),/,17,?,/,?,/
Cc1nc2ccccc2c(=O)n1NC(=O)CCC(=O)O,2%,8,8%,6,-3%,3%
Cn1cc(C(=O)N/N=C/c2cccs2)c2ccccc21,?,-11,8.2µM*,-7,6%,3%
CC1CCCCC12NC(=O)N(CC(=O)N1CCN(S(=O)(=O)c3ccc(Cl)s3)CC1)C2=O (stereo not given),/,-9,-4%,/,-3%,/
O=C(/C=C/c1c(F)cccc1Cl)c1ccc(O)cc1,18%,?,23µM*,16,?,5%
COc1ccccc1N1CCN(C(=O)Cn2ncc3c(=O)oc4ccccc4c32)CC1,/,/,?,/,-12%,7%
COc1cccc(S(=O)(=O)NCc2ccc(C(=O)N3CCN(c4ccccc4)CC3)cc2)c1,-18%,-14,16µM*,-17,16µM*,6%
O=C1CCSc2ccc(Cl)cc2N1Cc1ccc(Cl)cc1,10%,?,29µM*,1,?,0%
COc1ccc(C2c3c(N)nc(CCCc4ccccc4)nc3Oc3ccc4ccccc4c32)cc1OC (stereo not given),/,/,/,/,/,1%
O=C(COC(=O)c1cc(S(=O)(=O)N2CCOCC2)ccc1O)NCCc1ccccc1,8%,-4,-9%,2,-7%,3%
COc1cccc(C(O)c2nc(-c3ccc(F)cc3OC)cs2)c1 (stereo not given),/,-22,?,/,-18%,/
O=C1[C@H]2[C@H]3[C@H](O)[C@H](O)C/C(=N/OC[C@@H](O)COCc4ccco4)[C@@H]3CC[C@@H]2C(=O)N1Cc1ccc2c(c1)OCO2,/,/,/,/,/,9%[21 µM]
CCO[C@@H]1OC(C(=O)N2CCCCCCC2)=C[C@H](c2ccc(C(F)(F)F)cc2)[C@H]1CCCO,2%,-16,23µM*,-1,?,6%
COCCNC(=O)/C(C#N)=C/c1ccc(N2CCOCC2)o1,17%,-10,5%,-10,-3%,5%
O=C(NCc1cccnc1)/C(=C\c1ccc(-c2ccc(Cl)c(Cl)c2)o1)S(=O)(=O)c1ccccc1,7.3µM*,-107*,4.6µM*,-25,4.6µM*,-5%
COc1cc2nc(CCNCc3ccccc3)nc(NC3CCN(C)CC3)c2cc1OC,/,/,5µM*,/,5.6µM*,/
C=CCOn1c(-n2nc(C)cc2C)nc2ccccc2c1=O,-8%,12,-29%,3,-1%,/
Cc1csc(=O)n1CC(=O)OCC(=O)NCc1ccc(Cl)cc1Cl,7%,-7,-7%,-9,3%,/
Cc1ccccc1OCC(=O)NCc1ccccc1,28%,1,5%,5,-1%,-1%
O=c1oc2ccccc2cc1-c1csc(Nc2nc3c(F)cccc3s2)n1,?,16,16µM*,0,15µM*,1%
CCN(CC)S(=O)(=O)c1ccc(Cl)c(C(=O)OC2CC(C)OC2=O)c1 (stereo not given),-2%,9,2%,-3,-17%,0%
C=CCn1c(N2CCN(c3ccc(OC)cc3)CC2)nc2c1c(=O)n(C)c(=O)n2C,16µM*,-16,18µM*,-20,21µM*,8%
SMILES,ELG1 repair inh,IL-1B inflam inh,TDP1 cell noCPT,Giardia killer,DT40 TDP1 CPT,TDP1 block
Cn1c(CNC(=O)CSc2nc(-c3ccccc3F)nc3cc(=O)[nH]n23)nc2ccccc21,/,/,-8%,/,-8%,-3%
Clc1ccc(C(c2ccccc2)N2CCN(c3ccccn3)CC2)cc1 (stereo not given),?,11,18µM*,23,?,3%
Cc1ccc(Cc2c(-c3ccc(C)cc3)nc3cc(C)ccn23)cc1,/,-6,21µM*,/,21µM*,/
O=C(COc1ccccc1)Nc1nnc(COc2ccccc2)s1,-7%,0,-14%,3,?,1%
CN(C)c1ccc(CN2CCC(C(=O)NC(c3ccc(F)cc3)c3ccc4ccccc4n3)CC2)cc1 (stereo not given),/,-54*,23µM*,/,?,/
O=C(Cn1ncc2c3ccccc3n(Cc3cccc(Cl)c3)c2c1=O)NCCC1=CCCCC1,/,/,-20%,/,-5%,-5%
CCN(CC)C(=O)COc1ccc(-c2nnc(Nc3ccc(OC)c(C(=O)NC)c3)c3ccccc23)cc1,-21%,-79*,21µM*,5,?,8%
COc1cccc(-c2nc(-c3ccccn3)no2)c1OC,?,-11,?,-19,23µM*,2%
N#C/C(=N\Nc1ccc(Cl)cc1)C(=N)N1CCCCCC1,?,4,-3%,3,0%,-12%
S=C(NCc1ccc(Cl)cc1)Nc1ccc(Cl)cc1Cl,11%,-1,?,1,-14%,3%
O=C1N/C(=N\N=C\c2cccs2)SC1Cc1cccc(Cl)c1Cl (stereo not given),?,15,5.2µM*,9,3.3µM*,3%
COC(=O)c1ccc2nc(Nc3nc4ccc(F)cc4s3)sc2c1,?,20,?,-11,-21%,7%
CCCCNC1=CC(=O)C(NCCCC)=CC1=O,/,-1,16µM*,18,23µM*,/
COc1ccc(Cc2nnc(SCC(=O)Nc3ccc(N4CCOCC4)cc3)n2C)cc1,0%,15,-5%,-21,22%,/
O=c1c2cnn(-c3ccc(F)cc3)c2ncn1Cc1ccccc1Cl,/,/,-20%,/,-14%,-3%

# Assay outcomes as filed in PubChem BioAssay.
